# Sfp PPTase inh – inhibitors of Bacillus subtilis Sfp phosphopantetheinyl transferase. Q9F4F7. Biochemical Sfp PPTase activity, qHTS. Potency, µM, without a hit: largest response in the series, negative = inhibition, most hits filed as inhibitors. 310,000 tested, 3.5% active;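 further: the enzyme is Sfp with the accession as filed and its product quenches rhodamine fluorescence; 0% = enzyme reaction without inhibitor and -100% = no enzyme wells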
#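 Step 1, compound plus 15 nM Sfp-PPTase, 15 min, room temperature. Step 2, add rhodamine-CoA (5 uM) and BHQ-2-YbbR (12.5 uM). Step 3, read 525/598 nm fluorescence at 0 and 30 min.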
# ALOX12 inh – blocks human arachidonate 12S-lipoxygenase | purified 12hLO, xylenol orange hydroperoxide absorbance | Potency, µM (top dose mostly 108 µM), without a hit: at the highest dose activity change, negative = inhibition, usual class: inhibitors | P18054 | AID 1671190 | 580,000 tested, 1.1% active; further: on the % scale 0 is the no-effect control and ±100 the full control effect
#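 Hydroperoxide product was detected by ferrous iron/xylenol orange as the 573 to 405 nm absorbance ratio. Arachidonic acid at 40 uM (final) was turned over for 30 min at room temperature by 150 nM human 12hLO, pH 7.0 Hepes buffer, after 15 min compound preincubation.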
# BAZ2B block – inhibitors of human BAZ2B bromodomain; Potency, µM (doses to about 114 µM), inactives show at the highest dose activity change, negative = inhibition, actives largely listed as inhibitors; AlphaScreen BAZ2B-H3K14Ac peptide displacement; 360,000 tested, 4.4% active; AID 504333; Q9UIF8; further: on the % scale 0 is the no-effect control and ±100 the full control effect; nearly all actives have a fitted effect of over 60% in size
#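 AlphaScreen displacement of biotin-H3(5-23)K14Ac peptide (50 nM final) from BAZ2B (50 nM final) in PBS pH 7.4, 0.01% Tween-20; complex preformed 30 min RT, then compounds (top 110 uM) 30 min RT, beads 20 min dark.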
# HP1b chromo inh – inhibitors of HP1-beta chromodomain binding to methylated histone tails. AlphaScreen HP1-beta / biotin-H3K9me3 peptide binding. Potency, µM (highest dose often 114 µM), for the others: at the highest dose activity change, negative = inhibition, hits mostly inhibitors. 390,000 tested, 0.56% active. AID 540317; further: nearly all actives have a fitted effect of over 70% in size
# Target sequence (P83916 whole entry, looked up): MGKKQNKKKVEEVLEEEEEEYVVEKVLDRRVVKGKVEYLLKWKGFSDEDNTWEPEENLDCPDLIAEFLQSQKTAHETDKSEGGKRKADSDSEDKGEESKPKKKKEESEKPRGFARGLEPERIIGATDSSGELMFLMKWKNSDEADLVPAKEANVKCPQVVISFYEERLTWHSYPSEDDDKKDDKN
#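 HP1-beta protein (50 nM final) preincubated 30 min at room temperature with biotinylated H3(1-18)K9me3 peptide (50 nM) in PBS pH 7.4, 0.01% Tween-20, then compound added for 30 min. AlphaScreen streptavidin donor/nickel chelate acceptor beads (10 ug/mL final), 30 min dark, luminescence read.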
# JMJD2A Tudor inh – inhibitors of human JMJD2A Tudor domain | O75164 | AlphaScreen JMJD2A-Tudor / H3K4me3 peptide binding | Potency, µM (titrated, usually from 114 µM), for the others: top-dose activity change, negative = inhibition, usual class: inhibitors | 390,000 tested, 4.4% active; further: on the % scale 0 is the no-effect control and ±100 the full control effect; nearly all actives have a fitted effect of over 50% in size
# G9a block – G9a (human) methyltransferase inhibition; Q96KQ7; G9a H3K9 monomethylation, AlphaScreen, 2 h; Potency, µM (series often up to 102 µM), inactives show at the top dose activity, negative = inhibition, most hits filed as inhibitors; 350,000 tested, 8.8% active; further: on the % scale 0 is the no-effect control and ±100 the full control effect; nearly all actives have a fitted effect of over 75% in size
# Target sequence (Q96KQ7 913-1193 limits assumed): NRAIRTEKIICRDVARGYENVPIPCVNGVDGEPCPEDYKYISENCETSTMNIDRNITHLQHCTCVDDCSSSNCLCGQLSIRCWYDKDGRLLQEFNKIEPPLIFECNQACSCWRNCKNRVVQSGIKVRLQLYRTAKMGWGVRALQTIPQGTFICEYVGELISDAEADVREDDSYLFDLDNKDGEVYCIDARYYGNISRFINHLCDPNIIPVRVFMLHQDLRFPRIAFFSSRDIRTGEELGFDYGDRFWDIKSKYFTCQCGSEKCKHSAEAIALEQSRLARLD
#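 Step 1: enzyme (final 20 nM) with compound, 15 min RT. Step 2: substrate peptide 500 nM and SAM 20 uM, 2 h RT. Step 3: anti-H3K9me1 antibody and AlphaScreen beads, 10 min, then plate read.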
# Starred values were filed as active, the others as inactive; ? = inconclusive; nt = no result shown; [ ] = remark or other dose. In the library only some 8.7% were active in any assay of this set; here they are far more common. The call rests on the fitted dose curve; in most records, active means well fitted curve in the direction sought with a large enough effect; inconclusive means small, poorly fitted or top-dose-only effect, or another doubt; inactive means no such curve, though single readings can be large; an effect the other way counts as inactive or inconclusive. Potency means the concentration at half of the fitted maximal effect.
SMILES,Sfp PPTase inh,ALOX12 inh,BAZ2B block,HP1b chromo inh,JMJD2A Tudor inh,G9a block
COc1cccc(-n2ccnc2SCC(=O)Nc2cccc(C)c2C)c1,nt,-9.6%,?,-1.8%[57 µM],-34.8%,?
O=c1[nH]c(N/N=C/c2ccccc2Br)nnc1-c1ccccc1,50.1µM*,-20.3%,-10.9%,23.5%,-9.5%,-7.1%[59 µM]
N#C/C(=C/c1ccc(OC(F)F)cc1)c1nc2ccccc2[nH]1,nt,-3.7%,nt,nt,nt,nt
Cn1c(=O)[nH]c2cc3ccccc3cc21,-13.8%,0.0%,3.7%,19.6%,0.0%,1.26µM*
CCOc1ccc(S(=O)(=O)Nc2cccc(C(=O)N3CC(C)OC(C)C3)c2)cc1 (stereo not drawn),nt,-12.8%,-0.4%,12.8%,-11.0%,0.8%
CC(=O)c1cccc(S(=O)(=O)NC2CC2)c1,3.2%,-11.5%,-23.2%,28.3%,-8.2%,44.7µM*
CCN(CC)C(=O)CC(c1ccc(F)cc1)c1ccco1 (stereo not drawn),-27.7%,?,-25.8%,20.4%,-6.7%,14.1µM*
CCN(CCCNC(=O)c1[nH]c(C)c(C(C)=O)c1C)c1cccc(C)c1,5.5%,17.0%,50.1µM*,?,79.4µM*,?
CC(C)Cn1nc(C(=O)NCc2ccc(C(=O)O)cc2)c2ccccc2c1=O,nt,22.1%,nt,nt,nt,nt
Cn1c(-c2csc(-c3cccc(C(F)(F)F)c3)n2)n[nH]c1=S,14.3%,-10.0%,-4.5%,24.0%,-15.4%,?
CC(=O)NCCC(=O)Nc1cc(S(=O)(=O)Nc2ccc(Cl)cc2)ccc1N1CCCC1,79.4µM*,?,-10.2%,-13.0%,?,22.4µM*
O=C1Nc2ccccc2C1Cc1ccc(Br)cc1 (stereo not drawn),nt,-17.8%,-0.2%,24.0%,-11.9%,-21.6%[59 µM]
O=C(Oc1c(CN2CCOCC2)cc(Cl)c2cccnc12)c1ccccc1,-6.3%,10.2%,25.1µM*,30.5%,?,12.0%[59 µM]
OC(CNCCc1ccc(Cl)cc1)COc1ccc2ccccc2c1 (stereo not drawn),31.6µM*,-17.6%,?,-0.2%,-28.2%,-32.0%
O=C(O)c1cc2c(cn1)[nH]c1ccccc12,1.6%,-0.8%,3.98µM*,17.4%,7.08µM*,22.5%
Cc1csc(NC(=O)CSc2nnc(Cc3cccn3C)n2CCc2ccccc2)n1,-22.6%,384.7%,?,?,35.5µM*,44.7µM*
O=C(CN1CCOCC1)N1C[C@@H](COCC2CC2)[C@H](c2ccccn2)C1,nt,40.8%,nt,nt,nt,nt
CC(C)(C)c1ccc(Cc2n[nH]c(=S)[nH]c2=O)cc1,18.2%,15.8µM*,1.8%,35.9%,-8.4%,23.1%[2.33 µM]
CC(=O)N1CCN(c2ccc(NS(=O)(=O)c3ccc(C)cc3)cc2)CC1,7.7%,?,-15.3%,8.8%,-26.1%,44.7µM*
CC1Cc2cc(/C(O)=C3/C(=O)C(=O)N(CCCn4ccnc4)C3c3ccc(F)cc3)ccc2O1 (stereo not drawn),19.7%,-1.7%,-24.0%[57.1 µM],39.8%,-24.4%,44.7µM*
CSc1ccc(CN2CCN(S(=O)(=O)Cc3ccccc3)CC2)cc1,2.6%,-18.1%,-12.6%,?,5.01µM*,89.1µM*
O=C1CC(SC2=NCCS2)C(=O)N1c1ccc(Cl)cc1 (stereo not drawn),3.8%,-18.3%,9.1%,42.8%,4.5%,-17.2%[59 µM]
CNC(=O)CCn1ncc2cc(OC3CCc4cccc(-c5cnn(C)c5)c43)ccc21 (stereo not drawn),nt,-12.7%[176 µM],nt,nt,nt,nt
Cc1cc(C(=O)N2CCC(N3C(=O)C4(CCCC4)C3c3ccccc3)CC2)nn1C (stereo not drawn),nt,31.7%,nt,nt,nt,nt
Cc1ccc(C)c(N(C(=O)Cn2nnc3ccccc32)C(C(=O)NCc2ccco2)c2ccncc2)c1 (stereo not drawn),1.5%,25.3%,-8.9%,26.5%,-18.2%,-30.1%[12.7 µM]
O=C1NC(=O)C(CCC(=O)N2CCCN(Cc3ccccn3)CC2)N1 (stereo not drawn),nt,43.2%,nt,nt,nt,nt
O=C1CC(Nc2ccc(N3CCOCC3)cc2)C(=O)N1c1ccccc1 (stereo not drawn),?,nt,-8.3%,15.3%,-19.8%,?
O=C(Nc1ccccc1)OCCN1CCN(Cc2ccccc2)CCC1=O,10.3%,6.9%,-6.2%,25.1%,3.5%,-15.7%
